Compound activity from PubChem.
Pf growth 48h = P. falciparum growth inhibition at 48 hours (one generation); Potency, µM (highest dose often 28.7 µM), for the others: at the top dose activity change, negative = inhibition, most hits filed as inhibitors; 310,000 tested, 5.9% active; P. falciparum luciferase growth in erythrocytes, 48 h; AID 504832; further: potency means the concentration at half of the fitted maximal effect; on the % scale 0 is the no-effect control and ±100 the full control effect
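Luciferase-expressing parasites in RBCs, 2% Hct / 0.1% parasitemia final; RPMI 1640 + 0.5% Albumax; 37 C, 5% CO2, one generation; luminescence read-out, lower signal = inhibition.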
CHX counter = counter-screen for Shiga toxin inhibitors: cycloheximide protein synthesis inhibition | cell reporter, cycloheximide protein synthesis inhibition counterscreen | AID 2314 | max response, % | 300,000 tested, 12% active; in the data active means max response mostly above about 13%, no sharp cut-off; inactive means mostly below about 14%; further: read at 38.3 µM for the half of the compounds with a filed dose; 0% is about no effect
Pf growth 96h = P. falciparum growth inhibition at 96 hour, primary screen for plastid delayed-death inhibitors; P. falciparum luciferase reporter growth, 96 h; Potency, µM (titrated, usually from 28.7 µM), for the others: top-dose activity change, negative = inhibition, most hits filed as inhibitors; 320,000 tested, 6.9% active; further: potency means the concentration at half of the fitted maximal effect; on the % scale 0 is the no-effect control and ±100 the full control effect
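Delayed-death screen, second-generation endpoint: infected erythrocytes, 2% hematocrit, 0.05% parasitemia final; 96 hours at 37 C, 5% CO2; luciferase detection reagent; luminescence decrease equals reduced growth.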
Marburg entry inh = inhibitors of Marburg virus binding or cell entry | Marburg virus pseudotyped entry inhibition, cell reporter | Potency, µM (series often up to 37.8 µM), without a hit: at the highest dose activity change, negative = inhibition, hits mostly inhibitors | 300,000 tested, 1.8% active | AID 540276; calls by dose curve; tested in HEK293 cells; further: potency means the concentration at half of the fitted maximal effect; on the % scale 0 is the no-effect control and ±100 the full control effect
Shiga inhibitor = Shiga toxin inhibition | Vero cells, Shiga toxin protein synthesis inhibition reporter | inhibition, % at 38.7 µM | 290,000 tested, 9.2% active; in the data active means inhibition mostly above about 28%, no sharp cut-off; inactive means mostly below about 43%; further: 0% is about no effect
Lassa entry inh = Lassa virus entry inhibition. Lassa virus pseudotype entry inhibition, cell reporter. Potency, µM (series often up to 37.9 µM), for inactives: at the highest dose activity change, negative = inhibition, most hits filed as inhibitors. 300,000 tested, 1.2% active. AID 540256; calls by dose curve; tested in HEK293 cells; further: potency means the concentration at half of the fitted maximal effect; on the % scale 0 is the no-effect control and ±100 the full control effect; nearly all actives have a fitted effect of over 50% in size
* marks the source's active call; other numbers are inactive results; i = inactive; u = inconclusive; x = no result shown; [ ] = dose if it differs, or a comment. Most compounds without a hit are left out; they make up all but 19% or so of the library. Unless noted, the call rests on the fitted dose curve; in most records, active means well fitted inhibition curve with a large enough effect; inconclusive means small, poorly fitted or top-dose-only effect, or another doubt; inactive means no such curve, though single readings can be large or run the other way.

SMILES	Pf growth 48h	CHX counter	Pf growth 96h	Marburg entry inh	Shiga inhibitor	Lassa entry inh
O=C(CCCSc1ccc(Cl)cc1)Nc1ccccc1O	-13%	27*	13%	u	31	8%[46.1 µM]
CC(=O)Nc1ccc2nc(C3CC3)n(Cc3ccc(Cl)cc3)c(=O)c2c1	127%	23*	36%	x	49*	x
COC(=O)c1ccc(CN2CCC(CO)(CCOc3ccccc3)CC2)cc1	-27%	-4	92%	x	x	x
ON=C1c2ccccc2-c2ccccc21	x	25*	49%	x	23*	x
CS(=O)(=O)Nc1nnc(Cc2ccccc2)s1	11%	-2	x	-4%	2	2%
O=C(NNC(=S)Nc1ccccc1C(F)(F)F)C1CC1	-1%	2	23%	-7%[46.1 µM]	13	13%[46.1 µM]
COc1ccc(CCNC(=O)CC(=O)NCCc2ccc(OC)cc2)cc1	u	-2	-2%	6%	-3	u
CC1CCCCC1NCC(=O)Nc1ccccc1-c1ccccc1 (centres undefined)	u	-4	15µM*	-12%	-6	-8%
COc1ccccc1N1CCN(C(=O)Cc2cccs2)CC1	-10%	1	x	19%	15	7%
Cn1c(O)c(C2=NNC(c3ccc(Cl)cc3)C2)c(=O)n(C)c1=O (centres undefined)	13µM*	0	u	-9%[46.1 µM]	-4	-17%
Cc1ccc(-c2nc(SC(C)C(=O)N3CCOCC3)n[nH]2)cc1 (centres undefined)	-4%	3	u	x	3	x
O=C(CSc1nncc2ccccc12)Nc1cccc(C(=O)O)c1	75%	40*	103%	x	99*	x
Cc1c(C(=O)c2ccc(Cl)cc2Cl)cnc2cc3c(cc12)OCO3	8.3µM*	-1	13µM*	u	-8	u
OC1OC[C@H](O)[C@@H](O)[C@@H]1O (some centres undefined)	x	-5	x	x	-3	x
CC(=O)Nc1cccc(NC(=O)c2ccc(C)c([N+](=O)[O-])c2)c1	48%	26*	-4%	22%[46.1 µM]	41	-2%
COc1ccc(NC(=O)CSc2c3c(nc4cc(Cl)ccc24)CCCC3)cc1OC	2%	-2	23%	u	-10	u
CS(=O)(=O)Nc1ccc(C(=O)NCCC2=CCCCC2)cc1	61%	55*	x	u	144*	1%
CCCCCOC(=O)C1=C(C)NC(=O)NC1c1ccccc1 (centres undefined)	3%	-4	0%	x	-3	x
Cc1cc(/C=C2\Cc3ccccc3C2=O)c(C)n1-c1ccccc1	-25%	80*	48%	u	159*	u
CN1C(=O)CCC1c1cccnc1 (centres undefined)	-5%	x	1.1µM*	u	x	x
CCOc1cc(C)c(Cl)cc1S(=O)(=O)N1CCCC1	-16%	-1	0.93µM*	-19%	-5	14%
CN(CCC1CCCCO1)Cc1cn(C)nc1-c1ccc2c(c1)OCCO2 (centres undefined)	10%	-3	3%	x	-14	x
CCOC(=O)C1CCN(C(=O)/C=C/c2ccccc2)CC1	i	33	12%	u	73*	6%
Cc1cc(C)n(C(C)CC(=O)Nc2ccc(-c3ccno3)cc2)n1 (centres undefined)	u	21	0.52µM*	-7%[46.1 µM]	2	-2%[46.1 µM]
COc1ccc(C2/C(=C(\O)c3ccc4c(c3)OCCO4)C(=O)C(=O)N2c2nc(C)c(C(C)=O)s2)cc1 (centres undefined)	-5%	10	u	x	1	x
SMILES	Pf growth 48h	CHX counter	Pf growth 96h	Marburg entry inh	Shiga inhibitor	Lassa entry inh
COc1ccc2c(c1)[nH]c1c(N3CCN(Cc4ccc5c(c4)OCO5)CC3)ncnc12	2.6µM*	-2	u	u	-12	u
CC(=O)OCC(=O)[C@@]1(O)[C@H](C)C[C@@H]2[C@H]3CCC4=CC(=O)C=C[C@]4(C)[C@]3(F)[C@@H](O)C[C@@]21C	-3%[12.8 µM]	x	-22%[12.8 µM]	x	x	x
CN(Cc1ccc(Cl)s1)C(=O)CCl	9.3µM*	8	1.5µM*	u	21	11µM*
CN(C(=O)C1CCN(S(=O)(=O)c2cccs2)CC1)c1ccccc1	u	-1	15%	-9%[46.1 µM]	16	-14%[46.1 µM]
COc1ccc(CCNC(=O)CCS(=O)(=O)c2ccc3c(c2)NC(=O)CS3)cc1OC	-10%	-7	u	x	4	x
COc1cc(-c2[nH]ncc2CN(C)Cc2cc(C)[nH]n2)cc(OC)c1OC	-17%	-1	u	x	-5	x
Cc1nn(CC(=O)NCc2ccc(OC(C)C)cc2)c(=O)c2cc3occc3n12	x	-1	13%	0%	-6	x
Cc1cc(=O)oc2cc(OCC(=O)NC3CC(C)(C)NC(C)(C)C3)ccc12	13%	-4	23%	-8%[46.1 µM]	-3	18%[46.1 µM]
CCC(=O)N1CCN(c2ccc(NC(=O)c3ccc(N4CCCC4)c([N+](=O)[O-])c3)cc2)CC1	12%	-2	-20%	u	-17	-2%
